Assay results: PubChem BioAssay AID1159580 (chemical genetic matrix, 2015)
About 2,000 (36%) of roughly 5,500 compounds were called active. Not shown: some 18% with an inconclusive outcome. Rule as the data show it: active = normalized growth mostly below about 0.91 (no sharp cut-off); inconclusive = no clear call, values can overlap the other calls; inactive = mostly above about 0.92. Some of the results follow.

Experiment: chemical genetic growth profiling, strain panel (AID 1159580);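 also: tested at 20 µM; growth read once vehicle control cultures reached saturation at 30 °C; 1 = growth at the plate median or of vehicle wells; lower values mean less growth of the strain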
Details: growth OD

Measured: normalized growth

CCCC(=O)O[C@]1(C(=O)CO)CCC2[C@@H]3CCC4=CC(=O)CC[C@]4(C)C3[C@@H](O)C[C@@]21C (stereo not given in full)
inactive: S. cerevisiae deletion strains, locus YJR066W, strain TOR1, active compounds read low 0.99 | S. cerevisiae deletion strains, locus YKL009W, strain mrt4, active compounds read low 0.958 | S. cerevisiae deletion strains, locus YKL068W, active compounds read low 1.02 | S. cerevisiae deletion strains, locus YKL085W, strain MDH1 (second series), active compounds read low 1.01 | S. cerevisiae deletion strains, locus YKL085W, strain MDH1, active compounds read low 1.01 | S. cerevisiae deletion strains, locus YKL160W, strain elf1, active compounds read low 1.01 | S. cerevisiae deletion strains, locus YKL190W, strain CNB1, active compounds read low 1 | S. cerevisiae deletion strains, locus YKR001C, strain vps1, active compounds read low 0.982 | S. cerevisiae deletion strains, locus YKR026C, strain gcn3, active compounds read low 1.01 | S. cerevisiae deletion strains, locus YKR091W, strain srl3, active compounds read low 1 | S. cerevisiae deletion strains, locus YLL001W, strain dnm1, active compounds read low 1.01 | S. cerevisiae deletion strains, locus YLL026W, active compounds read low 1 | S. cerevisiae deletion strains, locus YLL041C, strain sdh2, active compounds read low 1 | S. cerevisiae deletion strains, locus YLR027C, strain aat2, active compounds read low 1 | S. cerevisiae deletion strains, locus YLR039C, strain RIC1, active compounds read low 0.988 | S. cerevisiae deletion strains, locus YLR058C, strain SHM2, active compounds read low 1.01 | S. cerevisiae deletion strains, locus YLR102C, strain apc9, active compounds read low 0.985 | S. cerevisiae deletion strains, locus YLR113W, strain HOG1, active compounds read low 1.07 | S. cerevisiae deletion strains, locus YLR221C, strain rsa3, active compounds read low 1.01 | S. cerevisiae deletion strains, locus YLR258W, strain gsy2, active compounds read low 1.01 | S. cerevisiae deletion strains, locus YLR262C, strain YPT6 (second series), active compounds read low 1.01 | S. cerevisiae deletion strains, locus YLR262C, strain YPT6, active compounds read low 1.01 | S. cerevisiae deletion strains, locus YLR268W, strain sec22, active compounds read low 0.988 | S. cerevisiae deletion strains, locus YLR320W, strain mms22, active compounds read low 1.02 | S. cerevisiae deletion strains, locus YLR330W, strain CHS5, active compounds read low 1.01 | S. cerevisiae deletion strains, locus YLR342W, strain FKS1 (second series), active compounds read low 0.996 | S. cerevisiae deletion strains, locus YLR342W, strain FKS1, active compounds read low 1.02 | S. cerevisiae deletion strains, locus YLR357W, strain rsc2, active compounds read low 1 | S. cerevisiae deletion strains, locus YLR370C, strain arc18, active compounds read low 1.01 | S. cerevisiae deletion strains, locus YLR371W, strain rom2, active compounds read low 0.996 | S. cerevisiae deletion strains, locus YLR384C, strain iki3, active compounds read low 1.01 | S. cerevisiae deletion strains, locus YLR418C, strain cdc73, active compounds read low 0.934 | S. cerevisiae deletion strains, locus YML016C, strain PPZ1, active compounds read low 1.01 | S. cerevisiae deletion strains, locus YML032C, strain rad52, active compounds read low 0.948 | S. cerevisiae deletion strains, locus YML120C, strain ndi1, active compounds read low 0.992 | S. cerevisiae deletion strains, locus YML124C, strain tub3, active compounds read low 0.996 | S. cerevisiae deletion strains, locus YMR058W, strain fet3, active compounds read low 1.01 | S. cerevisiae deletion strains, locus YMR078C, strain ctf18, active compounds read low 0.984 | S. cerevisiae deletion strains, locus YMR125W, strain sto1, active compounds read low 1.02 | S. cerevisiae deletion strains, locus YMR129W, active compounds read low 1.01 | S. cerevisiae deletion strains, locus YMR205C, strain PFK2, active compounds read low 1.02 | S. cerevisiae deletion strains, locus YMR223W, strain ubp8, active compounds read low 0.951 | S. cerevisiae deletion strains, locus YMR231W, strain pep5, active compounds read low 1.01 | S. cerevisiae deletion strains, locus YMR263W, strain SAP30, active compounds read low 1.01 | S. cerevisiae deletion strains, locus YMR307W, strain GAS1, active compounds read low 0.999 | S. cerevisiae deletion strains, locus YNL067W, strain RPL9B, active compounds read low 1.01 | S. cerevisiae deletion strains, locus YNL071W, strain lat1, active compounds read low 1 | S. cerevisiae deletion strains, locus YNL128W, strain TEP1, active compounds read low 0.994 | S. cerevisiae deletion strains, locus YNL153C, strain GIM3, active compounds read low 1.02 | S. cerevisiae deletion strains, locus YNL183C, strain NPR1, active compounds read low 0.995 | S. cerevisiae deletion strains, locus YNL209W, strain ssb2, active compounds read low 1 | S. cerevisiae deletion strains, locus YNL233W, strain BNI4, active compounds read low 1.02 | S. cerevisiae deletion strains, locus YNL248C, strain rpa49, active compounds read low 1.02 | S. cerevisiae deletion strains, locus YNL250W, strain rad50, active compounds read low 0.983 | S. cerevisiae deletion strains, locus YNL271C, strain bni1, active compounds read low 0.992 | S. cerevisiae deletion strains, locus YNL298W, strain CLA4, active compounds read low 0.972 | S. cerevisiae deletion strains, locus YNL307C, strain MCK1, active compounds read low 0.982 | S. cerevisiae deletion strains, locus YNL322C, strain KRE1 (second series), active compounds read low 1.01 | S. cerevisiae deletion strains, locus YNR049C, strain mso1, active compounds read low 1.01 | S. cerevisiae deletion strains, locus YNR052C, strain pop2, active compounds read low 0.975 | S. cerevisiae deletion strains, locus YOL006C, strain TOP1, active compounds read low 1.06 | S. cerevisiae deletion strains, locus YOL012C, strain htz1 1.05 | S. cerevisiae deletion strains, locus YOL147C, strain pex11, active compounds read low 0.982 | S. cerevisiae deletion strains, locus YOR001W, strain rrp6, active compounds read low 1.02 | S. cerevisiae deletion strains, locus YOR061W, strain CKA2, active compounds read low 1.01 | S. cerevisiae deletion strains, locus YOR069W, strain VPS5, active compounds read low 1 | S. cerevisiae deletion strains, locus YOR070C, strain gyp1, active compounds read low 1 | S. cerevisiae deletion strains, locus YOR080W, strain dia2, active compounds read low 0.997 | S. cerevisiae deletion strains, locus YOR083W, strain WHI5, active compounds read low 1 | S. cerevisiae deletion strains, locus YOR106W, strain vam3, active compounds read low 1 | S. cerevisiae deletion strains, locus YOR136W, strain idh2, active compounds read low 0.983 | S. cerevisiae deletion strains, locus YOR144C, strain elg1, active compounds read low 0.977 | S. cerevisiae deletion strains, locus YOR184W, strain ser1, active compounds read low 0.963 | S. cerevisiae deletion strains, locus YOR231W, strain MKK1, active compounds read low 1.09 | S. cerevisiae deletion strains, locus YOR265W, strain rbl2, active compounds read low 1 | S. cerevisiae deletion strains, locus YOR270C, strain vph1, active compounds read low 1.01 | S. cerevisiae deletion strains, locus YOR290C, strain snf2, active compounds read low 1 | S. cerevisiae deletion strains, locus YOR316C, strain cot1, active compounds read low 0.994 | S. cerevisiae deletion strains, locus YPL051W, strain arl3, active compounds read low 1 | S. cerevisiae deletion strains, locus YPL055C, strain LGE1, active compounds read low 1.04 | S. cerevisiae deletion strains, locus YPL078C, strain atp4, active compounds read low 1.01 | S. cerevisiae deletion strains, locus YPL106C, strain sse1, active compounds read low 1.02 | S. cerevisiae deletion strains, locus YPL240C, strain hsp82, active compounds read low 1 | S. cerevisiae deletion strains, locus YPL256C, strain CLN2, active compounds read low 1.05 | S. cerevisiae deletion strains, locus YPR119W, strain clb2, active compounds read low 0.993 | S. cerevisiae deletion strains, locus YPR141C, strain kar3, active compounds read low 1.01 | S. cerevisiae deletion strains, locus YPR163C, strain tif3, active compounds read low 1.01 | S. cerevisiae deletion strains, locus YPR167C, strain met16, active compounds read low 0.99 | S. cerevisiae deletion strains, strain wtn01, active compounds read low 0.961 | S. cerevisiae strains, strain wild type, active compounds read low 1.01
